In PubChem BioAssay AID463173 (ICCB-Longwood Screening Facility, Harvard Medical School, 2010):
The campaign covered roughly 52,000 compounds. About 1,700 (3.3%) were called active. Cut-off read from the data, not from the text of the source: active = survival mostly below about 52% (no sharp cut-off); inactive = mostly above about 56%. Only a selection was taken, and actives are over-represented in it overall.

What follows are molecules tested on Wild type (assay: growth inhibition of S. aureus wild type versus tarO mutant, primary screen, teichoic acid synthesis inhibitors, RN4220, OD600 (AID 463173)). Conditions: S. aureus RN4220 wild type/DeltatarO growth, OD600, 18 h, hits give low values, screened at 18.75 µg/mL (by protocol).

Row | Compound | survival
1 | CC(=O)Nc1cccc(NC(=O)C(=O)NCCc2csc3nc(-c4ccccc4F)nn23)c1 | 57% (inactive)
2 | CCOC(=O)c1ccccc1NC(=O)COc1ccccc1-c1nnc(-c2ccccc2)o1 | 22% (inactive)
3 | COc1ccc(C2c3c(n(C)c4ccccc34)C(=O)N2CC(=O)Nc2cccc(F)c2)cc1 (centres undefined) | 85% (inactive)
4 | Cc1ccc(S(=O)(=O)c2nc(-c3ccccc3F)oc2N2CCCCC2)cc1 | 17% (active)
5 | CCOc1ccc(-c2c(C)nn3c(-c4ccccc4)c(C(=O)NCCOC)cnc23)cc1OCC | -6% (active)
6 | CCCCOC(=O)CSc1ncnc2sc3c(c12)CCC(C)C3 (centres undefined) | 15% (active)
7 | Cn1c(=O)c2c(nc3n(-c4ccc(O)cc4)c(-c4ccc(Br)cc4)cn23)n(C)c1=O | 142% (inactive)
8 | Cc1ccccc1Cn1nnc2c(=O)[nH]c(C3CCN(C(=O)c4ccccc4)CC3)nc21 | 25% (inactive)
9 | O=C(Nc1nnc(S(=O)(=O)N2CCCc3ccccc32)s1)c1ccccc1 | 31% (inactive)
10 | CCOc1ccccc1NC(=O)NC(CC)c1c(-n2cccc2)sc2c1CCN(C)C2 (centres undefined) | 69% (inactive)
11 | Cc1ccc(CCNC(=O)c2cc3c(s2)-c2c(C)cccc2OC3)cc1 | 88% (inactive)
12 | COC(=O)c1c(NC(=O)c2c(OC)cccc2OC)sc2c1CCCC2 | 3% (active)
13 | CCCCCN1C(C(=O)c2ccccc2)=C(NC(C)=O)c2ccccc2S1(=O)=O | 60% (inactive)
14 | Cc1ccc(-c2nonc2NC(=O)c2ccco2)cc1C | 79% (inactive)
15 | Cc1sc2c(c1C)c(=O)n(Cc1ccccc1)c(=O)n2CC(=O)N(C)c1ccccc1 | 89% (inactive)
16 | O=C(NCc1ccccc1)c1nc[nH]c1C(=O)NCc1ccccc1 | 123% (inactive)
17 | COC(=O)c1cccnc1-n1c(=O)c2cccnc2n(CC(=O)Nc2ccccc2F)c1=O | 84% (inactive)
18 | CCOc1cc(C(=O)N2CC(=O)Nc3ccc(F)cc3C2c2ccccc2)cc(OCC)c1OCC (centres undefined) | 75% (inactive)
19 | Cc1ccc(-n2ncc3c(NCCC4=CCCCC4)ncnc32)cc1 | -3% (active)
20 | CCCCCn1c(NCc2ccccc2OC)nc2ccccc21 | -5% (active)
21 | COc1ccc(CNC(=O)c2ccc3nc(CCc4ccccc4)oc3c2)c(OC)c1 | 131% (inactive)
22 | COC(=O)c1ccccc1NC(=O)CSc1nc2ccsc2c(=O)n1CCC(C)C | 78% (inactive)
23 | Cc1ccc(NCc2cccn2-c2nnc(N3CCC(C(=O)NC(C)C)CC3)s2)cc1 | 121% (inactive)

Row | Compound | survival
24 | COc1ccc(O)c(C2Nc3ccccc3-n3c(-c4ccccc4)c4c(=O)n(C)c(=O)n(C)c4c32)c1 (centres undefined) | -6% (active)
25 | CCOC(=O)CC(=O)CSc1nc2ccccc2c(=O)n1CCc1ccc(S(N)(=O)=O)cc1 | 71% (inactive)
26 | Fc1ccc(-c2nc(Nc3cccc(C(F)(F)F)c3)nc3c2COc2ccccc2-3)cc1 | 56% (inactive)
27 | O=C(CC12CC3CC(CC(C3)C1)C2)N1CCCOC1 | 114% (inactive)
28 | COc1ccc(-n2ccnc(NCc3ccc(C)cc3)c2=O)cc1OC | 87% (inactive)
29 | COc1cccc(CNC(=O)c2c(C)nn(-c3cccc(C)c3)c2-n2cccc2)c1 | 71% (inactive)
30 | CC(=O)c1ccc(S(=O)(=O)Nc2ccc(-c3cn4c(C)csc4n3)cc2)cc1 | -6% (active)
31 | CCCCN1CC(c2nc3ccccc3n2CCCCOc2cccc(C)c2C)CC1=O (centres undefined) | -13% (active)
32 | CSc1ccc(-c2nc3cccc(C)n3c2Nc2ccc(Cl)cc2)cc1 | 101% (inactive)
33 | CCOc1cc(C2c3c(-c4ccc(Br)cc4)n[nH]c3C(=O)N2c2ccc(Cl)cc2)ccc1O (centres undefined) | 42% (inactive)
34 | CC1=C(C(=O)Nc2cccc(C(F)(F)F)c2)C2(CCN(C(C)C)CC2)OC1=O | 91% (inactive)
35 | CCc1ccc(NC(=O)C2CCN(c3nc(-c4ccc(OC)cc4)no3)CC2)cc1 | 66% (inactive)
36 | CCN(CC)S(=O)(=O)c1ccc(NC(=O)[C@H](CSCc2ccccc2)N2Cc3ccccc3C2=O)cc1 | 130% (inactive)
37 | CCN(CC)CCCNC(=O)CCCn1ncn2c(cc3occc32)c1=O | 85% (inactive)
38 | CCOc1ccc(C(=O)c2cn(CC(=O)Nc3cc(OC)ccc3OC)c3cc(OC)c(OC)cc3c2=O)cc1 | 68% (inactive)
39 | CCc1cccc(NC(=O)CN(c2ccc(C)c(C)c2)S(=O)(=O)c2ccsc2C(=O)OC)c1 | -6% (active)
40 | CCOc1ccc(NC(=O)c2oc3ccccc3c2NC(=O)C(C)Oc2ccccc2)cc1 (centres undefined) | 94% (inactive)
41 | COc1ccc(C)cc1NC(=O)Nc1cccc(OCc2cc(=O)n3ccc(C)cc3n2)c1 | 73% (inactive)
42 | COc1cccc2sc(N(Cc3cccnc3)C(=O)Cc3ccccc3)nc12 | 89% (inactive)
43 | Cc1ccc(-c2nc(N3CCCC(C)C3)c3ccccc3n2)cc1 (centres undefined) | -2% (active)
44 | CC(=O)N1CCc2c(sc3c2c(=O)n(-c2cc(Cl)ccc2C)c(=O)n3C)C1 | 119% (inactive)
45 | CCCc1noc(-c2ccc(N3CCCCC3)c([N+](=O)[O-])c2)n1 | 77% (inactive)
46 | Cc1cc(C)n(-c2nc3ccccc3nc2Nc2ccc(N(C)C)cc2)n1 | 2% (active)

Row | Compound | survival
47 | O=C(Nc1nnc(C(F)(F)F)s1)c1ccccc1 | 74% (inactive)
48 | Cc1cc(C(F)(F)F)nn1-c1nc(-c2ccccc2)cc(C(F)(F)F)n1 | 13% (active)
49 | COCCCNc1nc2c(c(=O)n(Cc3ccc(F)cc3)c(=O)n2C)n1C | 130% (inactive)
50 | CCCCNC(=O)CSc1c2c(nc3ccc(Cl)cc13)CCCC2 | 66% (inactive)
51 | N/C(=N\OC(=O)c1ccccc1)c1cccnc1 | 109% (inactive)
52 | COc1ccc(-c2ccc(-c3noc(-c4cc(OC)cc(OC)c4)n3)c(OC)n2)cc1 | 49% (inactive)
53 | COc1ccc(Cn2c(CO)cnc2SCc2ccc(F)cc2)cc1 | -1% (active)
54 | Cc1ccc(CNC(=O)CCSCc2ccccc2F)cc1 | 74% (inactive)
55 | COC(=O)c1c(NC(=O)C(C)Oc2ccc(Cl)cc2Cl)sc2c1CCCC2 (centres undefined) | 57% (inactive)
56 | CCOc1ccc(-c2cc(NC(=O)Nc3ccccc3C(F)(F)F)c(C(=O)OC)s2)cc1 | 72% (inactive)
57 | COc1ccc(-c2nc(CS(=O)CC(=O)NCc3ccccc3OC)c(C)o2)cc1 (centres undefined) | 123% (inactive)
58 | Cc1ccc2nc(Cl)c3cc(C(=O)N(C)C4CCCCC4)sc3c2c1 | 35% (inactive)
59 | O=C(Nc1cccc(C(=O)OCc2cc(=O)n3nc(C4CC4)sc3n2)c1)c1ccc(F)cc1 | 81% (inactive)
60 | Cc1ccc(CN2C(=O)c3ccccc3Sc3ccc(C(=O)NCc4ccco4)cc32)cc1 | 55% (inactive)
61 | COc1ccc(C(=O)NCc2nnc(SCC(=O)Nc3ccccc3)n2-c2ccc(F)cc2)cc1 | 78% (inactive)
62 | COc1cc(NC(=O)CC(C)S(=O)(=O)c2ccc3c(c2)CCN3C(C)=O)cc(OC)c1OC (centres undefined) | 76% (inactive)
63 | Cc1oc(-c2cccc(Cl)c2)nc1CN1CCCC(C(=O)NCc2ccc(Cl)cc2)C1 (centres undefined) | -1% (active)
64 | CCOc1ccc(NC(=O)CC2Nc3cccc4cccc(c34)NC2=O)cc1 (centres undefined) | 63% (inactive)
65 | Cc1ccc(Cn2c(=O)n(Cc3ccccc3Cl)c(=O)c3ccccc32)cc1 | 56% (inactive)
66 | Cc1ccc(CNC(=O)CCCc2nnc3n(C)c(=O)c4sccc4n23)cc1 | 92% (inactive)
67 | Cc1ccc(S(=O)(=O)N2Cc3ccccc3CC2C(=O)N(C)C)cc1 (centres undefined) | 102% (inactive)
68 | COc1ccc(-c2noc(CN(C(=O)COc3cc(C)c(Br)c(C)c3)C(C)C)n2)cc1 | 7% (active)
69 | CCOC(=O)C1CCN(C(=O)c2ccc3c(c2)sc2nc(-c4ccccc4)cn23)CC1 | 42% (inactive)

Row | Compound | survival
70 | Cc1cccc2sc(N3CCN(C(=O)CS(=O)(=O)c4ccc(F)cc4)CC3)nc12 | 73% (inactive)
71 | CCOc1ccccc1CNS(=O)(=O)c1ccc2[nH]c(=O)ccc2c1 | 71% (inactive)
72 | CN1C(=O)C(CC(=O)NCC2CCCCC2)SC1=Nc1ccccc1 (centres undefined) | 99% (inactive)
73 | Cc1ccccc1-c1nc(NC(=O)CSc2ncnc3sc4c(c23)CCCC4)ns1 | 88% (inactive)
74 | CCc1nn(CC(=O)Nc2ccc(C)c(F)c2)c(=O)c2cc3cc(C)ccc3n12 | 109% (inactive)
75 | CCN(CC)S(=O)(=O)N1CCN(S(=O)(=O)N2CCOCC2)CC1 | 118% (inactive)
76 | COc1cc(C(=O)Nc2ccc(OCc3cc(=O)n4ccc(C)cc4n3)cc2)cc(OC)c1OC | 0% (active)
77 | Nc1ncc(S(=O)(=O)Nc2ccc(OC(F)(F)F)cc2)cn1 | 63% (inactive)
78 | CC(=O)c1ccc(N2CCN(S(=O)(=O)c3ccc(-c4cc(C)no4)s3)CC2)cc1 | -6% (active)
79 | Cc1ccc(CNC(=O)CSc2nc3n[nH]c(C)c3c(=N)n2-c2ccccc2Cl)cc1 | 83% (inactive)
80 | O=C(CSc1ccc2nnc(CCNS(=O)(=O)c3ccccc3)n2n1)Nc1ccccc1C(F)(F)F | 107% (inactive)
81 | COc1cc(C(=O)N(CCc2ccccc2)C2CC3CCC(C2)N3C)cc(OC)c1OC (centres undefined) | 104% (inactive)
82 | CN(CCCNC(=O)Cn1ncc2c([nH]c3ccccc32)c1=O)Cc1ccccc1 | 73% (inactive)
83 | CCCCNc1nc2c(-c3cccc(Br)c3)nnn2c2ccccc12 | 92% (inactive)
84 | COCCCNC(=O)c1ccc(Cn2c(=O)c3ccccc3n(CC(=O)Nc3ccc(C)cc3C)c2=O)cc1 | 100% (inactive)
85 | Cc1cccc(CS(=O)(=O)c2ncc(Cl)c(C(=O)Nc3nc4ccc(F)cc4s3)n2)c1 | 7% (active)
86 | CCn1c(C(=O)NCc2cc(Br)ccc2OC)cc2oc3ccccc3c21 | 78% (inactive)
87 | COC(=O)c1c(NC(=O)CS(=O)(=O)c2ccc(C)cc2)sc2c1CCCCC2 | 67% (inactive)
88 | O=C(Nc1ccc(N2CCN(c3ccc(F)cc3)CC2)c(C(=O)O)c1)c1ccccc1F | 76% (inactive)
89 | CCOc1ccccc1NC(=O)N1CCC(N2CCN(Cc3ccccc3)C(=O)C2=O)CC1 | 68% (inactive)
